About 7,900 targets were measured; listed, in parts, are those with a hit and a random draw of the rest. About 0.6% of all pairs of compound and target were hits. A number with no mark means an inactive call.
Legend:
Assay in all cases: log2 fold change, soluble protein after heating vs DMSO (PISA); higher = thermal stabilisation; K562 cells, 10 uM, 30 min; active = over 0.2 and 3.5 SD of the protein, either way, in both replicates (recomputed)
[1] = compound: C1=CC=C(C=C1)[C@H](COC2=CC3=C(C=C2)NC(=O)N3)NC(=O)C4=CC=CN(C4=O)CC5=CC(=C(C=C5)F)F
How it was run: (§1)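 Quantification of soluble protein used TMTpro 16plex LC-MS/MS, with channel sums equalised. Samples were the supernatant after 21,000xg for 90 min of pooled aliquots from K562 cells (2×10^6 cells/mL) treated with 10 μM compound for 30 min, heated for 3 min over 48°C-58°C, and extracted in PBS with 0.5% NP-40 at 4°C. Values, from duplicates, describe thermal stability against control samples on a log2 fold-change scale.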

[2] = compound: CC1=C(SC2=C1C(=N[C@H](C3=NN=C(N32)C)CC(=O)N)C4=CC=C(C=C4)Cl)C
How it was run: as §1

[3] = compound: CC1=C2C(=CC=C1)N=C(N(C2=O)C3=CC=CC=C3C)CN4C=NC5=C(N=CN=C54)N
How it was run: as §1

[4] = compound: Cc1sc2c(c1C)C(c1ccc(Cl)cc1)=N[C@@H](CC(=O)OC(C)(C)C)c1nnc(C)n1-2
How it was run: as §1

[5] = compound: c1ccc([C@@H]2C[C@H]2NC2CCNCC2)cc1
How it was run: as §1

UniProt Q96ER3, sequence (Q96ER3 whole entry, looked up): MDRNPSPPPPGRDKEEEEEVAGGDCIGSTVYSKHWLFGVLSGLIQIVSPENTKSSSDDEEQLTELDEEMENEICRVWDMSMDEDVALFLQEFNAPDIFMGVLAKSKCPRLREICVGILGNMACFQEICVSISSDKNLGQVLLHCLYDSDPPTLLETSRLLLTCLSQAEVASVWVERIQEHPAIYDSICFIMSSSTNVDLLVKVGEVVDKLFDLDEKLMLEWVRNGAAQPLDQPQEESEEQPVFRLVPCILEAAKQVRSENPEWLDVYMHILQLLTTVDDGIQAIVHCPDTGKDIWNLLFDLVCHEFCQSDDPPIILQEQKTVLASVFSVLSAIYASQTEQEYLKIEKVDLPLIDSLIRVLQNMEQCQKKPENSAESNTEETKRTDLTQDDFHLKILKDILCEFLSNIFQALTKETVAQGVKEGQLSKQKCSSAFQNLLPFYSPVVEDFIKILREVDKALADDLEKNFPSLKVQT
UniProt P43003, sequence (P43003 whole entry, looked up): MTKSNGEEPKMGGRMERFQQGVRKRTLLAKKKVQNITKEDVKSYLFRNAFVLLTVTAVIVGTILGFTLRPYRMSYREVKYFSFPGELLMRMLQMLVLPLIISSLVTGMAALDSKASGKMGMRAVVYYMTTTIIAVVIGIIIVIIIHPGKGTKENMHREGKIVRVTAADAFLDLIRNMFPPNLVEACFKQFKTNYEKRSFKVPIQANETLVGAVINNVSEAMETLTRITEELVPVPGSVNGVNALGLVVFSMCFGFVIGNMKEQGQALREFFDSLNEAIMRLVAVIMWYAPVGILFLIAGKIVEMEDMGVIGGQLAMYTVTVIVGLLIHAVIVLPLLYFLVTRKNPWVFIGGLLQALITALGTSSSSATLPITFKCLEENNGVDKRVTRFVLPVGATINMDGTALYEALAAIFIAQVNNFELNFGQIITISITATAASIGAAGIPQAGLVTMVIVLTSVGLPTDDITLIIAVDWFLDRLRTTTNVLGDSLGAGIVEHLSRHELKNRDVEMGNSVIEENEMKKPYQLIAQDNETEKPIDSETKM
UniProt P62070, sequence (P62070 whole entry, looked up): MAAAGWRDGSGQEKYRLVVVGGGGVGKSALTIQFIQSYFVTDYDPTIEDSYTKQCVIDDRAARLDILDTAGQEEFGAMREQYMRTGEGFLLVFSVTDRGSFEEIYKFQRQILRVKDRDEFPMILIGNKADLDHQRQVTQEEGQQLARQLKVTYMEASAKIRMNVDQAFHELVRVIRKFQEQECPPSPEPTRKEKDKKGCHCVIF
UniProt Q9Y6Y8, sequence (Q9Y6Y8 whole entry, looked up): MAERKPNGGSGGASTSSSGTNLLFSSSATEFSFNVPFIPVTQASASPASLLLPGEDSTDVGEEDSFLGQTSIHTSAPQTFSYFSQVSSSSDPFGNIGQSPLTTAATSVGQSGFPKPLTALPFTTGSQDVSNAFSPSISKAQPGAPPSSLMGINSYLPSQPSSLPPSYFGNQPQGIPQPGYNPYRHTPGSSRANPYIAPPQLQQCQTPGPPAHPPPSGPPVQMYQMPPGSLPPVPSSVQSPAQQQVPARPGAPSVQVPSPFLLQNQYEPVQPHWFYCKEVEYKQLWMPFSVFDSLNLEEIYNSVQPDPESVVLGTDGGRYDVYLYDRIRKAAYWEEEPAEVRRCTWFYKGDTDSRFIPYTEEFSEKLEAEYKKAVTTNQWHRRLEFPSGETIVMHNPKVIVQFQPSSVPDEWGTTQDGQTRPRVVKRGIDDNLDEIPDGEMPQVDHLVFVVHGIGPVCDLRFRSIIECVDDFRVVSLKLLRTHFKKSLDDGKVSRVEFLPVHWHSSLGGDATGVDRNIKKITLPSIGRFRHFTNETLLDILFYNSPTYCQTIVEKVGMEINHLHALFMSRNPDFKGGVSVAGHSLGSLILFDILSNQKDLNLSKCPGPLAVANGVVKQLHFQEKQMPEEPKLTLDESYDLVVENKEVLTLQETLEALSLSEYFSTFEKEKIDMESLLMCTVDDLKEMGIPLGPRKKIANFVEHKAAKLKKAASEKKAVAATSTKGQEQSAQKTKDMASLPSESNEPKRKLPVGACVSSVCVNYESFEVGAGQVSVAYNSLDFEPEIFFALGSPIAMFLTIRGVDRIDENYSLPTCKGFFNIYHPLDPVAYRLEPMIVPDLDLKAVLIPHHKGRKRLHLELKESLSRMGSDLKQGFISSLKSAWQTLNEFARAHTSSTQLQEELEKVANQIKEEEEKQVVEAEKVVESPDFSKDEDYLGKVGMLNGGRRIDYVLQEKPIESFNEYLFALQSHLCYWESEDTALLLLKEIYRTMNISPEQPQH
UniProt Q9BUV8, sequence (Q9BUV8 whole entry, looked up): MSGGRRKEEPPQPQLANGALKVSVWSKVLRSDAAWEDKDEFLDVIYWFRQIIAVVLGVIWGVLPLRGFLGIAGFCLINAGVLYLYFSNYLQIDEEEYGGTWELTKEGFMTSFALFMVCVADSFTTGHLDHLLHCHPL
UniProt Q15349, sequence (Q15349 whole entry, looked up): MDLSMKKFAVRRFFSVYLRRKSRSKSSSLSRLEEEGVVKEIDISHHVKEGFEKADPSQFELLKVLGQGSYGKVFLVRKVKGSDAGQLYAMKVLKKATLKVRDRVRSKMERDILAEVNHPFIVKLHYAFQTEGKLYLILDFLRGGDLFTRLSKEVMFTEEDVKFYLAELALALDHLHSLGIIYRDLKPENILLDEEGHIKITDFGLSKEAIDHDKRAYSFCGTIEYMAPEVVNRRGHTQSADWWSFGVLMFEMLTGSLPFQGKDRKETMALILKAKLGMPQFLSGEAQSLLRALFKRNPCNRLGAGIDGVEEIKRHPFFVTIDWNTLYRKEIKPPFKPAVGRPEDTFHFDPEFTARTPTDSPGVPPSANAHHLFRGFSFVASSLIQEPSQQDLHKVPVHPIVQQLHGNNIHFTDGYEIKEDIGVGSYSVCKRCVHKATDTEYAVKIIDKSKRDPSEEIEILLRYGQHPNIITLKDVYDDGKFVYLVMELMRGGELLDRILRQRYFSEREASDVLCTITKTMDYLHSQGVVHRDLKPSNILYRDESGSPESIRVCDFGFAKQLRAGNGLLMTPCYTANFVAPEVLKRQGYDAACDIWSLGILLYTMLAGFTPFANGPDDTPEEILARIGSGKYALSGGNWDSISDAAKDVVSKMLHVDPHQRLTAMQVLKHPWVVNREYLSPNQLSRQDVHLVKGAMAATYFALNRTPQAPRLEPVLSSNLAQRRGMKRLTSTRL
UniProt P51151, sequence (P51151 whole entry, looked up): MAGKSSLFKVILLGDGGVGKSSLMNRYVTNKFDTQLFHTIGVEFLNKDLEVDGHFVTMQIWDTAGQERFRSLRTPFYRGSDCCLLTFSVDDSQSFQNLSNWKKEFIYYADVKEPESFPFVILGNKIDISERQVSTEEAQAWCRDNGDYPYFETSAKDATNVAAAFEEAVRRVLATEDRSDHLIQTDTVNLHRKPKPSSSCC
UniProt Q9HB90, sequence (Q9HB90 whole entry, looked up): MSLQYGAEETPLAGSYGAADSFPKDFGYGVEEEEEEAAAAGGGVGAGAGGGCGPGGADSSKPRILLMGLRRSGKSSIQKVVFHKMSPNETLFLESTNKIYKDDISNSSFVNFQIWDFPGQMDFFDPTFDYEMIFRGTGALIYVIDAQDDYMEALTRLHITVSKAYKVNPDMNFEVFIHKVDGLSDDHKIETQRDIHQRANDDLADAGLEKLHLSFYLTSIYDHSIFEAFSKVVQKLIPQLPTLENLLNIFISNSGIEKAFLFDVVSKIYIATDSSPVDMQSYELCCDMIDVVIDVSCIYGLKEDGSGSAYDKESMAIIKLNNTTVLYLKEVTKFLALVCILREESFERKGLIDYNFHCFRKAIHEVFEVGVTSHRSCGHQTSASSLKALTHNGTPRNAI
UniProt Q8IZQ5, sequence (Q8IZQ5 whole entry, looked up): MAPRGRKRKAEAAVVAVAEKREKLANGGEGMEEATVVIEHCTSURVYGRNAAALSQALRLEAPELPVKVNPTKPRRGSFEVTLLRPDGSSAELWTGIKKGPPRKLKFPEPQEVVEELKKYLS
UniProt O43665, sequence (O43665 whole entry, looked up): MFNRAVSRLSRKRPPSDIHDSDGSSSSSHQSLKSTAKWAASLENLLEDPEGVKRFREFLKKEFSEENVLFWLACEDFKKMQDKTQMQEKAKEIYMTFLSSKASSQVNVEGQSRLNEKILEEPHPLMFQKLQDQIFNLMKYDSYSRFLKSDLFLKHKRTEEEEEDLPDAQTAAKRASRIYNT
UniProt Q9H082, sequence (Q9H082 whole entry, looked up): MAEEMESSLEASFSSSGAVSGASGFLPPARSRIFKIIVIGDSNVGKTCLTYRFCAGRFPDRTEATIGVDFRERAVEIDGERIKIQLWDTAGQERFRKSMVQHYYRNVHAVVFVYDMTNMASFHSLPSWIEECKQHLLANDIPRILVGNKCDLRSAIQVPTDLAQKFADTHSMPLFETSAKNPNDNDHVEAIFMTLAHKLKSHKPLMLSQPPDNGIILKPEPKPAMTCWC
UniProt Q9BQY4, sequence (Q9BQY4 whole entry, looked up): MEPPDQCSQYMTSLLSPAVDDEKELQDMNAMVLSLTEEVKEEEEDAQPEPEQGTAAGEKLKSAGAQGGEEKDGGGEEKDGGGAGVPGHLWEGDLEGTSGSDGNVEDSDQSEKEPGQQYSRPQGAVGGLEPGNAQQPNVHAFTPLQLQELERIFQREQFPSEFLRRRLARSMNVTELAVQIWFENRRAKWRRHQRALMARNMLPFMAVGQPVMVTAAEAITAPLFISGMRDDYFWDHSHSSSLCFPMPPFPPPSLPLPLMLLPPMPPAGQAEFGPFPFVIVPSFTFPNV
UniProt Q96GF1, sequence (Q96GF1 whole entry, looked up): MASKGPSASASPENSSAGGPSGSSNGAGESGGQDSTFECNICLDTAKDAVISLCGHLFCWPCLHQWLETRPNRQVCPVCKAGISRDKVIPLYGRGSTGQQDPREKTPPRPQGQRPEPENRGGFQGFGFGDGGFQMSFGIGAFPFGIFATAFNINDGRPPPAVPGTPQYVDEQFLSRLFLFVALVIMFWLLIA

Row | Target | log2 fold change [1] | log2 fold change [2] | log2 fold change [3] | log2 fold change [4] | log2 fold change [5]
1 | SCAMP2 (UniProt H3BUB6) | 0.03 | -0.017 | 0.308 | 0.15 | 0.135
2 | RBBP6 (UniProt Q7Z6E9) | 0.094 | 0.119 | -0.017 | 0.066 | -0.32
3 | RCOR1 (UniProt Q9UKL0) | -0.113 | 0.021 | 0.114 | 0.006 | 0.856 (active)
4 | SEC23IP (UniProt Q9Y6Y8) | -0.037 | 0.001 | 0.063 | 0.031 | -0.037
5 | SHROOM2 (UniProt Q13796) | 0.105 | 0.102 | 0.103 | -0.008 | -0.072
6 | SCPEP1 (UniProt Q9HB40) | 0.006 | -0.006 | -0.001 | 0.007 | -0.007
7 | RAC1 (UniProt P63000) | -0.046 | 0.017 | -0.111 | -0.098 | 0.033
8 | RAB9A (UniProt P51151) | 0.024 | 0.088 | 0.065 | -0.04 | 0.001
9 | SLBP (UniProt Q14493) | -0.092 | -0.056 | 0.042 | 0.059 | 0.034
10 | RPS18 (UniProt P62269) | 0.088 | -0.125 | -0.04 | 0.099 | 0.004
11 | RRAGC (UniProt Q9HB90) | 0.009 | 0.104 | 0.095 | -0.041 | 0.009
12 | RPS9 (UniProt P46781) | 0.073 | -0.19 | -0.24 | 0.134 | 0
13 | ROCK2 (UniProt O75116) | -0.026 | 0.003 | 0.085 | 0.024 | -0.01
14 | SAAL1 (UniProt Q96ER3) | -0.054 | 0.03 | 0.046 | 0.109 | -0.043
15 | ROR2 (UniProt Q01974) | -0.062 | 0.004 | 0.023 | -0.048 | -0.035
16 | SELENOH (UniProt Q8IZQ5) | 0.049 | -0.107 | -0.258 | -0.028 | 0.08
17 | RGS10 (UniProt O43665) | 0.014 | 0.042 | -0.035 | -0.022 | -0.058
18 | RAB33B (UniProt Q9H082) | 0.003 | -0.028 | 0.116 | -0.016 | 0.069
19 | RNF185 (UniProt Q96GF1) | -0.157 | 0 | 0.006 | 0.104 | -0.168
20 | SLC1A3 (UniProt P43003) | -0.031 | 0.003 | -0.016 | 0.17 | 0.039
21 | RRAS2 isoform 4 (UniProt P62070) | 0.045 | -0.017 | -0.062 | -0.03 | 0.011
22 | RHOXF2 (UniProt Q9BQY4) | 0.004 | -0.031 | 0.024 | 0.012 | 0.057
23 | RPS6KA2 isoform 2 (UniProt Q15349) | -0.016 | 0.045 | 0.087 | -0.015 | -0.02
24 | RAB5IF isoform 5 (UniProt Q9BUV8) | 0.003 | 0.101 | 0.024 | -0.08 | 0.028

Reference: the supplement of paper PMC10849652
